Among the data in PubChem BioAssay AID624122 (National Center for Advancing Translational Sciences (NCATS), 2012) are Kd values, retold here.

Calls of active or inactive are those of the source.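 How the source made its calls: active means a dissociation constant for apoferritin binding could be measured by titration calorimetry; inconclusive means binding seen but dissociation constant not obtainable; inactive means no binding seen.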

Chain of Ferritin light chain (Equus caballus) (P02791 2-175 limits assumed): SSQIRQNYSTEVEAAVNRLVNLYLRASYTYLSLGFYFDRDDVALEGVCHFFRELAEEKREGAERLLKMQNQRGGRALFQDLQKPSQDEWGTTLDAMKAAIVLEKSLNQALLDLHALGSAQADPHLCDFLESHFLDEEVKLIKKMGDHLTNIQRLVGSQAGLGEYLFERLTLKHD

This experiment addresses Ferritin light chain (Equus caballus) (UniProt P02791). Description: Isothermal Titration Calorimetry Based Assay for Measurement of Binding Affinity to Apoferritin. Particulars: horse apoferritin. The text has this:
Anesthetic development has remained a largely empirical process. There are growing concerns about the cognitive effects of known general anesthetics and acceleration of the onset of neurodegenerative disease. The compounds' toxicity and multiple specific binding targets in the mammalian brain [4] has made them less attractive as drug leads. This isothermal titration calorimetry (ITC) assay is used to provide Kd binding affinity measurements for apoferritin, which is used here as a surrogate system to identify compounds with potential anesthetic properties. References: [1] S.L. Bianchi, T. Tran, C. Liu, S. Lin, Y. Li, J.M. Keller, R.G. Eckenhoff, and M.F. Eckenhoff, Brain and behavior changes in 12-month-old Tg2576 and nontransgenic mice exposed to anesthetics. Neurobiol Aging 29 (2008) 1002-10. Z. Xie, Y. Dong, U. Maeda, R.D. Moir, W. Xia, D.J. Culley, G. Crosby, and R.E. Tanzi, The inhalation anesthetic isoflurane induces a vicious cycle of apoptosis and amyloid beta-protein accumulation. J Neurosci 27 (2007) 1247-54. […]
In order to further triage primary hits identified from qHTS screen (AID 485281), ITC was utilized to evaluate direct binding signatures between filtered compounds and apoferritin and provide a complete thermodynamic characterization of selected compounds. […] Concentrations were then determined using absorption spectroscopy based on standards prepared in organic solvents. […]
For orientation: Isothermal titration calorimetry measures the heat released or taken up as one component is titrated into another.
In the case of `COc1ccc(-c2ccc(=O)n(CC(=O)NCc3ccco3)n2)cc1`, the Kd was 4.2 µM (active).
In the case of `Cc1ccc(-c2ccc(=O)n(CC(=O)NCCc3ccccc3)n2)cc1`, the Kd is 8.2 µM (active).

What is called Kd is a measure of binding affinity in units of concentration.
